Assay outcomes: PubChem, National Center for Advancing Translational Sciences (NCATS)
ALDH1A1 inh: inhibitors of human aldehyde dehydrogenase 1A1 | Potency, µM (series often up to 75.3 µM), for inactives: at the top dose activity, negative = inhibition, actives largely listed as inhibitors | Purified ALDH1A1, NADH fluorescence, propionaldehyde substrate | AID 1030 | actives 7.3% (n = 220,000) | P00352;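 note: plate controls were no enzyme wells and a reference inhibitor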
Target sequence (P00352 whole entry, looked up): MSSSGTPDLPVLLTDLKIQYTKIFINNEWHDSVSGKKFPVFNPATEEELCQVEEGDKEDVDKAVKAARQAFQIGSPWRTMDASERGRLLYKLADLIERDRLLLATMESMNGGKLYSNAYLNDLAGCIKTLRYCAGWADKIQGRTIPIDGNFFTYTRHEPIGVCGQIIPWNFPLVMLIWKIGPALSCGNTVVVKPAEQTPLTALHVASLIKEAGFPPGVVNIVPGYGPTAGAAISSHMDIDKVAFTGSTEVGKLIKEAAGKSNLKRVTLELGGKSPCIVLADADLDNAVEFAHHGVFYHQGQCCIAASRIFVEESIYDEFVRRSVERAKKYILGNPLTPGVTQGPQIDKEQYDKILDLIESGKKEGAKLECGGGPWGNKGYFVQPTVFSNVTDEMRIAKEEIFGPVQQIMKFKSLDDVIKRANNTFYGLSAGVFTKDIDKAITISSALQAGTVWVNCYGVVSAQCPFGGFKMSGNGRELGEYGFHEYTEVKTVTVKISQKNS
HPGD block: HPGD (human) dehydrogenase inhibition | purified HPGD, NADH fluorescence kinetic, PGE2 substrate | Potency, µM, inactives show at the top dose activity change, negative = inhibition, actives largely listed as inhibitors | actives 4.3% (n = 150,000) | AID 894; note: % is set by controls: 0 for no effect and ±100 for the full control effect
Target sequence (P15428 whole entry, looked up): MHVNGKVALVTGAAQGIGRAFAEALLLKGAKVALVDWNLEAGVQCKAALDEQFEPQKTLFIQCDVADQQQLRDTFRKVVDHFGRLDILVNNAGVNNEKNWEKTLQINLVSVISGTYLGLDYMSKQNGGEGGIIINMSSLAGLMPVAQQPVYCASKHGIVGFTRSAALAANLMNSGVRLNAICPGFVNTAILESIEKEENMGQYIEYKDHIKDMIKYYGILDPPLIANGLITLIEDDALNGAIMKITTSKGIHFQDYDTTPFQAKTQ
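20 nM HPGD preincubated 15 min at room temperature with compound in 50 mM Tris-HCl pH 8, 0.01% Tween 20. Started with 1 mM NAD+ and 30 uM prostaglandin E2; NADH fluorescence (360/450 nm) read 5 times over 30-s intervals, last minus first.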
HTT cytoprotect: Huntington cell model cytoprotection by ATP luminescence. PC12 HTT-Q103 induced, cytoprotection, ATP luminescence, 40 h. Potency, µM (top dose mostly 56.4 µM), inactives show cytoprotection (ATP increase), most hits filed as activators. actives 0.14% (n = 230,000); active = well fitted curve in the direction sought with a large enough effect; inconclusive = small, poorly fitted or top-dose-only effect, or another doubt; inactive = no such curve, though single readings can be large; an effect the other way counts as inactive or inconclusive; note: % of control where 0% means no effect; nearly all actives have a fitted effect of over 45% in size
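PC12 cells with ecdysone-inducible HTT exon 1 Q103-GFP, induced with 100 nM tebufenozide and co-treated with library compounds in a dose series (1536-well, 1500 cells/well). Cytoprotection read as ATP content by ATPlite luminescence.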
JMJD2E inh: blocks human JMJD2E demethylase activity; B2RXH2; JMJD2E catalytic domain, FDH-coupled NADH fluorescence (FDH is formaldehyde dehydrogenase); Potency, µM (series often up to 57.1 µM), without a hit: top-dose activity change, negative = inhibition, hits mostly inhibitors; actives 1.6% (n = 230,000); AID 2147;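 note: 0% = wells with enzyme and -100% = buffer wells without enzyme; nearly all actives have a fitted effect of over 50% in size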
LMNA splice mod: modulators of lamin A splicing; AID 1487; HeLa LMNA splicing GFP/RFP minigene ratio, 48 h; Potency, µM (highest dose often 46.1 µM), for the others: top-dose ratio change, negative = inhibition, usual class: inhibitors; actives 0.01% (n = 200,000); active = well fitted inhibition curve with a large enough effect in the signal ratio, with a control signal flat, not every such curve was filed as active; inconclusive = small, poorly fitted or top-dose-only effect, or effect the other way, or a change in a side signal; the % refers to the signal ratio; note: % is set by controls: 0 for no effect and ±100 for the full control effect
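S3 HeLa cells stably expressing lamin A-EGFP splicing minigene plus DsRed2, 600 cells/well, 48 h compound exposure at 37C. Laser-scanning cytometry; analysed as GFP (500-530 nm)/RFP (575-640 nm) total intensity ratio; 0.5% DMSO vehicle.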
HttQ103 aggreg: reduces HttQ103-GFP aggregates in PC12 cells. Potency, µM (titrated, usually from 46.1 µM), without a hit: at the highest dose activity change, negative = inhibition, actives largely listed as inhibitors. AID 1688. PC12 HttQ103-GFP aggregates, Acumen cytometry, 40 h. actives 1.1% (n = 220,000); active = well fitted curve in the direction sought with a large enough effect; inconclusive = small, poorly fitted or top-dose-only effect, or another doubt; inactive = no such curve, though single readings can be large; an effect the other way counts as inactive or inconclusive; note: % is set by controls: 0 for no effect and ±100 for the full control effect; nearly all actives have a fitted effect of over 60% in size
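Compounds (qHTS titration) were added to PC12 cells expressing an ecdysone-driven HTT exon 1 Q103–GFP fusion after induction with 100 nM tebufenozide. Aggregate formation was measured as GFP objects in cell lysates.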
Numbers without * were called inactive; ! = a repeat was not active; [ ] = remark or other dose. Only some compounds are listed: those with a hit (about 9.2% of all), similar ones and a draw of the others. Unless noted, calls come from the whole dose curve; as a rule, active = well fitted inhibition curve with a large enough effect (not every such curve was filed as active); inconclusive = small, poorly fitted or top-dose-only effect, or another doubt; inactive = no such curve, though single readings can be large or run the other way. Potency is the fitted concentration of half-maximal effect.

For Cc1cc(C=O)c(C)n1C1CCCCC1 the results were ALDH1A1 inh 22.4µM*, HPGD block -7.2%, HTT cytoprotect 0.5%, JMJD2E inh -3.2%, LMNA splice mod -2.1% and HttQ103 aggreg 9.2%[1.84 µM].
Screening CC(n1cc(C[C@H](N)C(=O)O)c2ccccc21)n1cc(C[C@H](N)C(=O)O)c2ccccc21 returned ALDH1A1 inh inconclusive and HTT cytoprotect -14.7%.
`C[C@]12Cc3cn4c(nc3C=C1CC[C@H]1[C@@H]2CC[C@@]2(C)[C@H]1CC[C@@]2(O)C#N)nc1ccccc14` gave HTT cytoprotect -0.6%[1.9 µM].
Screening FC(F)(F)c1ccccc1CN1CCN(Cc2ccccc2)CC1 returned ALDH1A1 inh 20µM*, HPGD block -13.1%, HTT cytoprotect -15.1%, JMJD2E inh inconclusive, LMNA splice mod 10.4% and HttQ103 aggreg -2.4%.
Screening CSCCC(=O)Nc1cc(S(=O)(=O)N2CCOCC2)ccc1N1CCN(C)CC1 returned ALDH1A1 inh 2.2%, JMJD2E inh -0.2% and HttQ103 aggreg inconclusive.
For CCn1c(=O)oc2cc(NC(=O)CCl)ccc21 the results were ALDH1A1 inh 1.58µM*, HTT cytoprotect -140.8%, JMJD2E inh -4.2%, LMNA splice mod inconclusive and HttQ103 aggreg -4.7%[9.22 µM].
`C=CCn1c(O)c(C(C)=Nc2cccc(C(=O)O)c2)c(=O)[nH]c1=O` gave HTT cytoprotect -2.8%[10 µM], JMJD2E inh inconclusive and HttQ103 aggreg -1.2%[9.22 µM].
For C=Cc1ccccc1 the results were ALDH1A1 inh inconclusive, HPGD block -4.0% and HTT cytoprotect -0.6%.
CCN1CCN(Cc2ccc(C)cc2)CC1 was read as ALDH1A1 inh inconclusive, HPGD block -6.8%, HTT cytoprotect -14.8%, JMJD2E inh 0.6%, LMNA splice mod -1.0% and HttQ103 aggreg 5.3%.
`N#CC(C#N)=Cc1ccc(-c2ccccc2F)o1` gave ALDH1A1 inh 8.91µM*, HPGD block -2.5%, JMJD2E inh -5.0%, LMNA splice mod -10.2% and HttQ103 aggreg inconclusive.
For S=c1[nH]nc(C2CC2)n1Cc1ccccc1 the results were ALDH1A1 inh 14.1µM*, HTT cytoprotect -6.2%, JMJD2E inh -3.9%, LMNA splice mod -11.5%[46 µM] and HttQ103 aggreg 22.9%.
`C1=C(c2c[nH]c3ccccc23)CCNC1` gave ALDH1A1 inh inconclusive, HTT cytoprotect -4.3%, JMJD2E inh 25.1µM*, LMNA splice mod -3.7% and HttQ103 aggreg 3.5%.
For N#CC(c1ccc(Cl)nn1)c1c(F)cccc1Cl (stereo unspecified) the results were ALDH1A1 inh 14.1µM*, HTT cytoprotect -4.1%[10 µM], JMJD2E inh 2.1% and HttQ103 aggreg -2.5%.
CN1CCN(c2ccc(NC(=O)C(C)(C)C)cc2)CC1 was read as ALDH1A1 inh 8.0%, HPGD block -5.9%, HTT cytoprotect -15.2%, JMJD2E inh 8.7%, LMNA splice mod -2.1% and HttQ103 aggreg -5.2%.
For O=C(O)C(Cl)Br (stereo unspecified) the results were ALDH1A1 inh inconclusive, HPGD block -8.8% and HTT cytoprotect 18.0%.
`CCOC(=O)c1cc(C)sc1/N=C/C1C(=O)NC(=S)NC1=O` gave ALDH1A1 inh 7.08µM*, HTT cytoprotect -23.5%, JMJD2E inh inconclusive, LMNA splice mod -16.2%[46 µM] and HttQ103 aggreg 14.6%.
For NCCNCCNCCNCCN the results were ALDH1A1 inh 31.6µM*, HPGD block -8.3%, HTT cytoprotect inconclusive, LMNA splice mod inconclusive and HttQ103 aggreg 16.9%.
For O=C(NC1CN2CCC1CC2)c1ccc(-c2ccc([N+](=O)[O-])cc2)o1 (stereo unspecified) the results were ALDH1A1 inh 0.447µM*, HPGD block -28.9%, HTT cytoprotect 8.8%[10 µM], JMJD2E inh -2.2%, LMNA splice mod -3.7% and HttQ103 aggreg 5.7%.
Screening CC(C)C(CCN1C(=O)c2ccccc2C1=O)c1ccco1 (stereo unspecified) returned ALDH1A1 inh 22.4µM*, HPGD block -15.9%, HTT cytoprotect -6.9%, JMJD2E inh -4.0%, LMNA splice mod 1.9% and HttQ103 aggreg -6.7%[1.84 µM].
`c1ccc(C2CO2)cc1` (stereo unspecified) gave ALDH1A1 inh 6.4%, HPGD block -7.7% and HTT cytoprotect 1.6%.
For CCOP(=S)(OCC)SCn1c(=O)oc2cc(Cl)ccc21 the results were ALDH1A1 inh 2.5%, HPGD block inconclusive, JMJD2E inh -11.6% and LMNA splice mod inconclusive.
Screening CCCCN1C(=O)/C(=C\c2ccco2)C(=O)N(CCc2ccccc2)C1=O returned ALDH1A1 inh 3.3%, HPGD block 31.6µM*, HTT cytoprotect -11.7%, JMJD2E inh -5.7%, LMNA splice mod 2.9% and HttQ103 aggreg 3.6%.
Screening Cn1c(O)c(C=NC2CC3CCC2(C)C3(C)C)c(=O)[nH]c1=O (stereo unspecified) returned ALDH1A1 inh -10.8%, HPGD block -8.5%, HTT cytoprotect -27.0%, JMJD2E inh -3.4%, LMNA splice mod 10.9% and HttQ103 aggreg -17.3%.
CSc1nc(N)c(N=Nc2ccc([As](=O)(O)O)cc2)c(=O)[nH]1 was read as ALDH1A1 inh 8.91µM*, HTT cytoprotect 0.5%[10 µM], JMJD2E inh -14.9% and HttQ103 aggreg -14.0%[9.22 µM].
Screening CC(C)N[C@@H](C)Cc1ccc(I)cc1 returned HTT cytoprotect 20.0%[1.9 µM].
For C=CCN1C(=O)/C(=C/c2cc(C)n(-c3ccccn3)c2C)C(=O)NC1=S the results were ALDH1A1 inh inconclusive, HPGD block 12.6µM*, JMJD2E inh -1.1%, LMNA splice mod 4.3% and HttQ103 aggreg -15.2%.
`CCOC(=O)CN(C#N)c1nc(N(C)C)nc(N(C)C)n1` gave ALDH1A1 inh 10µM*, HTT cytoprotect -24.1%, JMJD2E inh -0.1% and HttQ103 aggreg -9.9%.
CN1CCc2nc(N)c(C#N)c(-c3ccccc3)c2C1 was read as ALDH1A1 inh inconclusive, HPGD block inconclusive, HTT cytoprotect -3.5%[10 µM], JMJD2E inh inconclusive, LMNA splice mod -7.5% and HttQ103 aggreg -4.6%.
`S=P(C1CCCCC1)(C1CCCCC1)[C@H](c1cccnc1)N1CCCC1` gave ALDH1A1 inh -15.9%[13.5 µM], HPGD block 1.5% and HTT cytoprotect -12.5%[10 µM].
`Cc1cc(C=C2C(=O)N(C)C(=S)N(C)C2=O)c(C)n1-c1cccnc1` gave ALDH1A1 inh 11.2µM*, HPGD block 10µM*, HTT cytoprotect 9.1%[10 µM], JMJD2E inh -3.2%, LMNA splice mod 6.6% and HttQ103 aggreg 32.9%.
`Cc1ccc(CN2CCN(Cc3ccccc3F)CC2)cc1` gave ALDH1A1 inh inconclusive, HTT cytoprotect -46.2%, JMJD2E inh 12.6µM*, LMNA splice mod -2.8%[46 µM] and HttQ103 aggreg 23.0%.
`CCOC(=O)c1c(/N=C/C2C(=O)NC(=S)NC2=O)sc2c1CCC2` gave ALDH1A1 inh 17.8µM*, HTT cytoprotect -21.7%, JMJD2E inh inconclusive, LMNA splice mod -2.3%[46 µM] and HttQ103 aggreg 15.4%.
